Reference: PubChem BioAssay (NCI)
Compounds without any hit were thinned out: in the full panel of roughly 83,000, 20% have a hit.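 A percent growth of 40 corresponds to 60% growth inhibition; 0 means no net growth; -100 means all cells died. Active threshold: below 10.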 Activity calls are given as the source filed them.

What follows are compounds tested on CAKI-1 renal (assay: NCI-60 one-dose screen, 48 h (100 = growth as untreated, 0 = no growth, -100 = all killed)). Conditions: 10 µM unless noted.
Description: Growth inhibition of the CAKI-1 human tumor cell line is measured as a screen for anti-cancer activity. Cells are grown in 96 well plates and exposed to the test compound for 48 hours. Compounds are tested at a single concentration, which is 10^-5 M for most compounds. The reported endpoint is percent growth (GI% or GIPRCNT), where numbers from 0 - 100% represent growth inhibition, and numbers from -100% - 0 represent cell death. For example, a value of 40 represents 60% growth inhibition. A value of 0 means no net growth occurred over the course of the experiment. A value of -40 indicates 40% of cells at the beginning of the experiment died by the end of the experiment. A value of -100 means all cells are dead at the end of the experiment.
NCI-60 Human Tumor Cell Lines Screen was performed using the standard one-dose NCI protocol, which is described in more detail at https://dtp.cancer.gov/discovery_development/nci-60/default.htm.
Compounds with GIPRCNT values below 10 were considered active. Activity score was based on GIPRCNT using the following formula: […]
Score is 0 for GIPRCNT values of 100 or above, 50 for GIPRCNT values of 0, and 100 for GIPRCNT values of -100.

Compound | growth
Nc1ncnc2c1N=C(c1ccc3c(c1)OCO3)CC(c1ccc([N+](=O)[O-])cc1)N2 (stereo not given) | 99.2% (inactive)
COc1ccc(CC(C#N)c2cc3ccccc3[nH]2)cc1 (stereo not given) | 72.6% (inactive)
COc1ccc(-c2nc(SCC(C)C)nc(N/N=C\c3ccc(F)cc3)c2C#N)cc1 | 91.1% (inactive)
O=Cc1ccc([N+](=O)[O-])s1 | 100% (inactive)
OCCOCCN(Cc1ccccn1)Cc1cc(I)cc(I)c1O | 23.7% (inactive)
O=C(CCCCCCN1CC(=O)N2[C@H](c3cc(Br)cs3)c3[nH]c4ccccc4c3C[C@H]2C1=O)NO | 43.7% (inactive)
CN1CCN(C(=O)c2ccc(NC(=O)Nc3ccc(-c4nc(N5CCOCC5)c5cccn5n4)cc3)cc2)CC1 | 15.3% (inactive)
COC(=O)CNC(=O)[C@H](Cc1ccccc1)NCc1ccncc1 | 99.1% (inactive)
CC(=O)n1nc(C(=O)OC(C)C)c2cc(C)c(C)cc21 | 99.3% (inactive)
C=CCn1cc(-c2nc3ccccc3s2)c2cc(-c3ccc4c5c(cccc35)C(=O)N(N)C4=O)ccc21 | 75.1% (inactive)
COc1ccc(OC)c(-c2c(C#N)c(-c3cccs3)nc3c2c(-c2ccccc2)nn3-c2ccccc2)c1 | 91.9% (inactive)
O=C(/C=C/c1ccc(Cl)cc1)c1cccc(Nc2nc(Nc3ccccc3)nc(Nc3ccccc3)n2)c1 | 83.6% (inactive)
COC(=O)c1cc(-c2ccc(OC)cc2)[nH]c1N/N=C/c1c(Cl)cccc1Cl | -5.7% (active)
O=C(Nc1ccc(-c2nc(N3CCOCC3)c3cccn3n2)cc1)Nc1cccnc1 | 8.83% (active)
C#CCn1cnc2c(Nc3cccc(NC(=O)C=C)c3)ncnc21 | 82.1% (inactive)
C=C1CC[C@@H]2[C@](C)(COC(C)=O)[C@H](OC(C)=O)CC[C@@]2(C)[C@@H]1CC(Sc1ccccc1)C1=CCOC1=O (stereo not given in full) | 90.6% (inactive)
Cc1cccc(N2CCN(CC(O)COc3ccc(Cl)cc3)CC2)c1 (stereo not given) | 84.5% (inactive)
Cn1c(=O)c2[nH]c(N/N=C/c3ccccc3Br)nc2n(C)c1=O | 93.4% (inactive)
CS(=O)(=O)Nc1cc(-c2ccc3ncnc(Nc4c(Cl)ccc5c4OCO5)c3c2)cnc1Cl | -30.4% (active)
Cc1ccc(-c2csc(NC(=O)CN3CCN(c4cc5c(cc4F)c(=O)c(C(=O)O)cn5C4CC4)CC3)n2)cc1 | 20.8% (inactive)

Compound | growth
CN(C)C1CCN(Cc2ccc(NC(=O)c3cncc(C#Cc4cnc(N)c5ncccc45)c3)cc2C(F)(F)F)CC1 | 78.4% (inactive)
O=c1oc2ccccc2cc1C1=NN=C(SCc2ccccc2)SC1 | 87.4% (inactive)
CC1(C)CC2=C3C=C[C@@H]4[C@@]5(C)CCC(=O)C(C)(C)[C@@H]5CC[C@@]4(C)[C@]3(C)CC[C@@]2(C(=O)O)CC1=O | 52.3% (inactive)
O=[N+]([O-])c1ccc(N/N=C(/C(=N/Nc2ccc([N+](=O)[O-])cc2)c2ccccc2)c2ccccc2)cc1 | 53.7% (inactive)
CCN1C(=O)N(CC)C2C1NN=c1s/c(=C\c3cccc([N+](=O)[O-])c3)c(=O)n12 (stereo not given) | 25.7% (inactive)
CN1CCN(Cc2ccc(NC(=O)c3cncc(C#Cc4cnc(N)c5ccccc45)c3)cc2C(F)(F)F)CC1 | -92.1% (active)
COc1cc(CNS(=O)(=O)c2ccc(C)cc2)ccc1OCc1cn(-c2ccc(F)cc2)nn1 | 89.6% (inactive)
Cc1nc(N2CCOCC2)sc1S(N)(=O)=O | 96.9% (inactive)
COC(=O)[C@]1(C)CCC[C@]2(C)[C@H]3C[C@H]4C(C(C)C)=C[C@]3(CC[C@H]21)[C@H]1[C@@H]4[C@@H](OCCC#N)CC[C@@H]1OCCC#N | 51.8% (inactive)
COc1cc(-c2cc(-c3cccs3)c(C#N)c(N3CCOCC3)n2)cc(OC)c1OC | 66.5% (inactive)
C=C(C)[C@@H]1CC[C@]2(C(=O)N3CCN(C)CC3)CC[C@]3(C)[C@H](CC[C@@H]4[C@@]5(C)CC(=C/c6ccncc6)/C(=N/O)C(C)(C)[C@@H]5CC[C@]43C)[C@@H]12 | 63.8% (inactive)
Cc1ccc(-n2c(=S)[nH]c3sc4c(c3c2=O)CCC(=O)C4)cc1 | 28.6% (inactive)
C#COc1cccc(Nc2ncnc3ncc(NC(=O)CCl)cc23)c1 | 36.4% [6.25 µM] (inactive)
N#C/C(=C\c1ccc(-c2ccc(Cl)cc2)o1)C(=O)Nc1ncc(Cc2ccc(Cl)cc2)s1 | 39.1% (inactive)
CCc1nc2c(=O)[nH]cnc2o1 | 100% (inactive)
N#CC1=C(N)Oc2c(sc3c(F)cccc23)C1c1ccc(F)cc1 (stereo not given) | 29.1% (inactive)
CCNC(=O)c1[nH]cc(-c2ccccc2)c1-c1cc(OC)c2c(c1OC)OCO2 | 74.7% (inactive)
C#Cc1cccc(Nc2ncnc3ccc(-c4cncc(NS(C)(=O)=O)c4)cc23)c1 | 54.9% (inactive)
COc1ccc(C(c2cc(OC)c(OC)c(OC)c2)N2CCN(c3ccccc3)CC2)cc1 (stereo not given) | 86.4% (inactive)
C=CCc1c2c(c(OC)c3ccoc13)C(=O)/C(=C/c1ccccc1OC)O2 | 38.4% (inactive)
